# Measurements: PubChem BioAssay (NCATS)
# Where “and” joins values, the source holds several entries; their conditions need not be identical. Identical values can stand only once. Inconclusive results are not listed. Where a call stands in place of a potency, no number is given. Where a structure was tested more than once in an assay, its records may differ in their call. A number with no mark means an inactive call. Calls of active or inactive are those of the source. The call rests on the fitted dose curve; in most records, active means well fitted curve in the direction sought with a large enough effect; inconclusive means small, poorly fitted or top-dose-only effect, or another doubt; inactive means no such curve, though single readings can be large; an effect the other way counts as inactive or inconclusive.
# How the values were obtained:
# [1] = Viability qHTS for spleen associated tyrosine kinase inhibitor (SYKi) naive MV4-11 cells (AID 1963823); further: nearly all actives have a fitted effect of over 40% in size; further: potency means the concentration at half of the fitted maximal effect
# How it was run: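 Compounds were dispensed acoustically onto plates, MV4-11 cells (SYKi-naive) added at 500 per well, and plates incubated 72 hr at 37 C. CellTiter-Glo was added and luminescence measured after 10 min.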
# [2] = Viability qHTS for spleen associated tyrosine kinase inhibitor (SYKi) drug resistant MV4-11 cells (AID 1963824); further: nearly all actives have a fitted effect of over 35% in size; further: potency means the concentration at half of the fitted maximal effect
# How it was run: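 SYK-inhibitor-resistant MV4-11 AML cells were seeded at 500 per well onto compound and cultured 72 hours (37 °C, 5% CO2). CellTiter-Glo was then added, and after 10 min at room temperature, luminescence gave viability.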
# [3] = Cellular viability qHTS for adrenocortical cancer (ACC) cell line SW-13 (AID 1963989); conditions: SW-13 ACC cells viability, CellTiter-Glo, 48 h; activity (max response): stronger effect = lower value;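 further: cells grown in serum-free medium with ITS supplement; nearly all actives have a fitted effect of over 65% in size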
# How it was run: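 SW-13 cells in ITS-supplemented serum-free DMEM were plated overnight, then exposed for 48 h at 37C to compound titrations (up to 46 uM final). Viability was read by CellTiter-Glo luminescence; four-parameter logistic fits gave IC50 and efficacy.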
# [4] = Cellular viability qHTS for adrenocortical cancer (ACC) cell line NCI-H295R (AID 1963990); further: nearly all actives have a fitted effect of over 60% in size
# How it was run: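 Luminescent ATP read-out (CellTiter-Glo, 20 min RT) after 48 h drug exposure of NCI-H295R cells; a titration up to 46 uM final. Data normalized to doxorubicin (100% inhibition) and DMSO (0%); 4-parameter fit gives IC50, max response.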
compound,measurement,setting,value
COc1ccc(/C=C/C(=O)O[C@@H]2[C@@H](O)[C@H](C)O[C@@H](OC3C4C=COC(O[C@@H]5O[C@H](CO)[C@@H](O)[C@H](O)[C@H]5O)C4C4(CO)OC34)[C@@H]2O)cc1OC (stereo partly drawn),Potency,[1],inactive
same,Potency,[2],inactive
C=CC1(C)C=C2CC[C@H]3[C@@](C)(C(=O)O)CCC[C@]3(C)C2CC1 (stereo partly drawn),Potency,[1],1.61 µM (active)
O=C(OCc1ccccc1O[C@@H]1O[C@H](CO)[C@@H](O)[C@H](O)[C@H]1O)C1(O)C=CCCC1O (stereo partly drawn),Potency,[1],inactive
CC(C)S(=O)(=O)N[C@H]1CCOC[C@@H]1c1ccc(-c2ccc(C#N)s2)cc1,Potency,[1],inactive
COc1ccc(Oc2c(Cl)cnn(-c3cc(C)cc(C)c3)c2=O)cc1,Potency,[1],2.31 µM (active)
same,Potency,[2],2.06 µM (active)
C/C=C/C=C/C=C/C(=O)OC1C=C2C(O)OC(=O)[C@]2(O)[C@@]2(C)CCCC(C)(C)[C@H]12 (stereo partly drawn),Potency,[1],6.32 µM (active)
Cc1cc(O)cc(O[C@@H]2O[C@H](CO)[C@@H](O)[C@H](O)[C@H]2O)c1,Potency,[1],inactive
same,Potency,[2],inactive
COc1cc(C)c(C(=O)O[C@H]2[C@@H](OC(C)=O)[C@H](n3ccc(=O)[nH]c3=O)O[C@@H]2CO)c(OC)c1,Potency,[1],inactive
CC(=O)[C@H]1CC[C@H]2[C@@H]3CC=C4C[C@@H](OS(=O)(=O)O)CC[C@]4(C)[C@H]3CC[C@]12C,Potency,[1],inactive
O=S(=O)(c1ccc(S(=O)(=O)n2cnc3ccccc32)cc1)N1CCCCCC1,Potency,[1],inactive
CCCC(=O)O[C@]1(C(=O)CCl)[C@@H](C)C[C@H]2[C@@H]3CCC4=CC(=O)C=C[C@]4(C)[C@@]3(F)C(=O)C[C@@]21C,Potency,[1],11.9 µM (active)
same,Potency,[2],13.3 µM (active)
COc1cc(C[C@@]2(O)CO[C@@H](c3ccc(O[C@@H]4O[C@H](CO)[C@@H](O)[C@H](O)[C@H]4O)c(OC)c3)[C@H]2CO)ccc1O,Potency,[1],inactive
CCC(C)C(=O)O[C@H]1[C@@H](OC(=O)c2ccoc2)C[C@](C)(O)[C@]23OC(C)(C)[C@H](C[C@H](OC(=O)c4ccoc4)[C@]12COC(C)=O)[C@H]3OC(C)=O (stereo partly drawn),Potency,[1],inactive
C[C@@H]1O[C@@H](O[C@H]2[C@H](O)[C@@H](O)[C@H](O[C@H]3[C@H](O[C@H]4CC[C@@]5(C)C(=CC[C@@H]6C5CC[C@]5(C)[C@@H]7[C@H](C[C@@H]65)O[C@]5(CC[C@@](C)(CO[C@@H]6O[C@H](CO)[C@@H](O)[C@H](O)[C@H]6O)O5)[C@H]7C)C4)O[C@H](CO)[C@@H](O)[C@@H]3O)O[C@@H]2CO)[C@H](O)[C@H](O)[C@H]1O (stereo partly drawn),Potency,[1],0.618 µM (active)
C[C@@]12C[C@]3(O)O[C@H](O1)[C@]1(COC(=O)c4ccccc4)[C@H]3C[C@@]12O[C@@H]1O[C@H](CO)[C@@H](O)[C@H](O)[C@H]1O,Potency,[1],inactive
C=C1C(O)C(O)C2(CC3C(C)=CCC4C(C)(C(=O)O)CCCC34C)OC2C1O (stereo not drawn),Potency,[1],inactive
same,Potency,[2],inactive
CC1(C)CCCC2(C)C(C(=O)O)=CCC12 (stereo not drawn),Potency,[1],inactive
C[C@@H]1C[C@H]2O[C@@H]2/C=C\C=C\C(=O)Cc2c(Cl)c(O)cc(O)c2C(=O)O1,Potency,[1],0.0321 µM (active)
same,viability (% of control),[1],9.93% [at 9.25 µM]
same,Potency,[2],0.0718 µM (active)
CC(OC1OCCN(Cc2n[nH]c(=O)[nH]2)C1c1ccc(F)cc1)c1cc(C(F)(F)F)cc(C(F)(F)F)c1 (stereo not drawn),Potency,[1],9.2 µM (active)
same,Potency,[2],5.8 µM (active)
CC[C@H]1OC(=O)[C@H](C)[C@@H](O[C@H]2C[C@@](C)(OC)[C@@H](O)[C@H](C)O2)C(C)[C@@H](O[C@@H]2O[C@H](C)C[C@H](N(C)C)[C@H]2O)[C@](C)(O)C[C@@H](C)CN(C)[C@H](C)[C@@H](O)[C@]1(C)O (stereo partly drawn),Potency,[1],inactive
CC1CCC2C(C)(C)C(O)C(O)CC2(C)C12Cc1c(O)cc(CO)c(C=O)c1O2 (stereo not drawn),Potency,[1],inactive
C=C(C)C(=O)OC1CC(CO)CCC/C(CO)=C/C2OC(=O)C(=C)C21 (stereo not drawn),Potency,[1],1.61 µM (active)
O=C(O)c1cn(C2CC2)c2cc(N3C[C@@H]4C[C@H]3CN4)c(F)cc2c1=O,Potency,[1],inactive
COC(=O)C1=COC(OC2OC(CO)C(O)C(O)C2O)C2C(COC(=O)/C=C/c3ccc(O)cc3)C(O)C(O)C12 (stereo not drawn),Potency,[1],inactive
O=C(CC(c1ccccc1)c1ccccc1)N1CCN(C(c2ccccc2)c2ccccc2)CC1,Potency,[1],13 µM (active)
CCN(CC)CCCC(C)Nc1ccnc2cc(Cl)ccc12 (stereo not drawn),Potency,[1],8.2 µM (active)
same,viability (% of control),[1],72.7% [at 9.25 µM]
same,Potency,[2],10.3 µM (active)
same,activity (max response),[3],0.695% and -16.4%
same,Potency,[4],inactive
C=C[C@H]1[C@H](O[C@@H]2O[C@H](CO)[C@@H](O)[C@H](O)[C@H]2O)OC=C(C(=O)OC)[C@H]1CCOC(=O)c1cc(O)c(O)c(O)c1,Potency,[1],inactive
OCC(Cc1ccccc1)Nc1nc(Oc2ccc3c(c2)CCC3)nc2c1ncn2Cc1ccc(-c2ccccc2)cc1 (stereo not drawn),Potency,[1],18.4 µM (active)
same,Potency,[2],7.31 µM (active)
COc1cc(/C=C/C(=O)O[C@H]2[C@@H]3C=CO[C@@H](O[C@@H]4O[C@H](CO)[C@@H](O)[C@H](O)[C@H]4O)[C@@H]3[C@@]3(CO)O[C@@H]23)ccc1O,Potency,[1],inactive
same,Potency,[2],inactive
OCC1OC(Oc2cc(O)cc(/C=C/c3ccc(OC4OC(CO)C(O)C(O)C4O)cc3O)c2)C(O)C(O)C1O (stereo not drawn),Potency,[1],inactive
same,Potency,[2],inactive
C=C(C)C(=O)O[C@H]1[C@H]2C(=C)C(=O)O[C@@H]2C[C@@H](C)/C=C\C(=O)[C@](C)(O)[C@@H]1OC(C)=O,Potency,[1],inactive
same,Potency,[2],inactive
C=C1C(=O)O[C@@H]2C[C@H](C)[C@@H]3CC(=O)[C@H](O)[C@@]3(C)C[C@H]12,Potency,[1],9.2 µM (active)
same,Potency,[2],11.6 µM (active)
N[C@@H](Cn1ccc(=O)c(O)c1)C(=O)O,viability (% of control),[1],88% [at 4.97 µM]
same,"viability, % of control",[2],98% [at 4.97 µM]
CC(=O)OC1C(=O)C2(C)C(O)CC3OCC3(OC(C)=O)C2C(OC(=O)c2ccccc2)C2(O)CC(OC(=O)C(O)C(NC(=O)c3ccccc3)c3ccccc3)C(C)=C1C2(C)C (stereo not drawn),Potency,[1],0.0058 µM (active)
same,Potency,[2],0.0073 µM (active)
